Records with an inconclusive call do not appear. Unmarked numbers belong to inactive results. Activity calls are given as the source filed them. Calls come from the whole dose curve; as a rule, active = well fitted cell-killing curve with a large enough effect; inconclusive = small, poorly fitted or top-dose-only effect, or effect the other way; inactive = no such curve, though single readings can be large or run the other way.
Assay: Viability qHTS for spleen associated tyrosine kinase inhibitor (SYKi) naive MV4-11 cells (AID 1963823); note: nearly all actives have a fitted effect of over 40% in size
Details: MV4-11 AML viability, CellTiter-Glo luminescence, 72 h; series mostly up to 45 µM; viability (% of control): at the top concentration
How it was run: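 In this viability screen, compounds acted on SYK inhibitor naive MV4-11 cells for three days (72 hr, 37 C). Remaining viable cells were measured by CellTiter-Glo luminescence following a 10 min room-temperature development.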
Potency is the fitted concentration of half-maximal effect.

Structure (SMILES)	Potency	viability (% of control)
C=CC(=O)Nc1cc(Nc2nccc(-c3c[nH]c4ccccc34)n2)c(OC)cc1N(C)CCN(C)C	0.411 µM (active)	–
C=C1C(=O)OC2CC(C)=C(C(C)CCCO)C(O)C12 (centres undefined)	–	61.1%
c1ccc(-c2[nH]ncc2-c2ccnc3ccccc23)nc1	–	76.1%
CC1(C)CC2C(O)c3cocc3CC(C)(O)C2C1 (centres undefined)	–	67.4%
COc1c(O)cc2c(c1O)C(=O)O[C@H](C)[C@H]2O	–	85.8%
C=C1[C@H](OC(C)=O)[C@H]2[C@@H](OC(C)=O)C(C)C[C@]2(OC(C)=O)C(=O)[C@H](C)/C=C/C(C)(C)C(=O)[C@H](OC(=O)C(C)C)[C@H]1OC(C)=O (some centres undefined)	–	56.2% [at 17.3 µM]
CCCC(=O)O[C@@H]1[C@@H]2[C@@H](OC(C)=O)[C@]3(C)C(=O)[C@H]4[C@@H](OC(C)=O)C(C)(C)C[C@H]4[C@]3(C)C(=O)[C@@]2(OC(C)=O)C[C@@H]1C	–	68.3% [at 17.3 µM]
COC(=O)C1=CO[C@@H](O[C@@H]2O[C@H](COC(=O)/C=C/c3cc(OC)c(O)c(OC)c3)[C@@H](O)[C@H](O)[C@H]2O)[C@@H]2C(CO)=CC[C@H]12	–	77.3% [at 17.3 µM]
O=C(NCC(=O)N1CCCC1)Nc1ccc2ccccc2c1	5.8 µM (active)	–
[N-]=[N+]=N[C@]1(CO)O[C@@H](n2ccc(N)nc2=O)[C@@H](O)[C@@H]1O	–	70.1%
C=CC(C)(O)CC/C=C(/C)COC(=O)C(C)C1CCC(C)(C=C)O1 (centres undefined)	–	60.9%
COc1ccc2c(c1)OC[C@]1(O)c3cc4c(cc3O[C@H]21)OCO4	–	58.7%
C[C@@H]1O[C@@H](O[C@@H]2[C@@H](O)[C@H](O[C@H]3[C@H](O[C@H]4CC[C@@]5(C)C(CC[C@]6(C)C5CC=C5[C@@H]7CC(C)(C)CC[C@]7(C(=O)O[C@@H]7O[C@H](CO)[C@@H](O)[C@H](O)[C@H]7O[C@@H]7O[C@@H](C)[C@H](O[C@@H]8O[C@@H](C)[C@H](O)[C@@H](O)[C@H]8O)[C@@H](O)[C@H]7O)CC[C@]56C)[C@@]4(C)CO)O[C@H](C(=O)O)[C@@H](O)[C@@H]3O)O[C@H](CO)[C@H]2O)[C@H](O)[C@H](O)[C@H]1O (some centres undefined)	–	94% [at 9.25 µM]
CCn1c(=O)c2cc(C(N)=O)c(N)nc2n(C2CC2)c1=O	–	77.1%
